Screens as filed in PubChem BioAssay.
In the library only some 3.3% were active in any assay of this set; here they are far more common.
USP28 inh = human USP28 deubiquitinase inhibition. Q96RU2. purified USP28, Ub-rhodamine cleavage fluorescence, 30 min. inhibition, % at 25 µM. hit rate 3% among 47,000. AID 1645857
OTUD3 inh = human OTUD3 deubiquitinase inhibition | inhibition, % at 25 µM | purified OTUD3, Ub-rhodamine fluorescence, 2 h | hit rate 0.7% among 47,000 | Q5T2D3
Target sequence (Q5T2D3 whole entry, looked up): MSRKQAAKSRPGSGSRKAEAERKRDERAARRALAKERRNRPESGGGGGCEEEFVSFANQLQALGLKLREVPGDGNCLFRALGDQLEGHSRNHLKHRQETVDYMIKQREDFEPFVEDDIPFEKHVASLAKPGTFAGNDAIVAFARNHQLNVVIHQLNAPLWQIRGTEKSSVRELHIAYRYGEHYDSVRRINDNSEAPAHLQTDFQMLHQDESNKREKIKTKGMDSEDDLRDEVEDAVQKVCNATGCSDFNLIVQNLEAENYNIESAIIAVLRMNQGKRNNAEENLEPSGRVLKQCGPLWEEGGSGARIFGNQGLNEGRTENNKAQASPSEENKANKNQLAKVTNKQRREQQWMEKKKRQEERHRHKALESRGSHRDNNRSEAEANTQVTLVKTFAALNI
Of the large screens only hits and unclear results are named; the others gave an inactive call. Rule as the data show it: active = inhibition above about 30%; inactive = the rest.

O=C(COc1ccc2c(=O)c(-c3cnn(-c4ccccc4)c3)c(C(F)(F)F)oc2c1)Nc1ccc(S(=O)(=O)N2CCCCC2)cc1	none
O=S1(=O)Cc2cnc(N3CCCC3)nc2[C@H]2CN(Cc3ccccc3F)C[C@H]21	none
CCCN1C(=O)CC2(CCNCC2)CC1=O	none
O=C(CNc1nc(Nc2ccccc2F)nc(Nc2ccccc2F)n1)Nc1ccccc1	USP28 inh 49
CC(C)CCN1Cc2c(C(=O)NCc3ccccc3)ncn2-c2ccccc2S1(=O)=O	none
Cc1cccc(NC(=O)Cn2cnc3c(c(C)c(C)n3-c3ccccc3)c2=O)c1	none
Cc1ccc(Cl)cc1NC(=O)CSc1nc2cn(C)nc2c(=O)n1CC1CC1	OTUD3 inh 37.7
O=C(Nc1cc(S(=O)(=O)Nc2ccc(Cl)cc2)ccc1O)c1cc2c(s1)CCC2	none
CCCOc1ccc(C(=O)Nc2ccc(S(=O)(=O)Nc3cc(C)nc(C)n3)cc2)cc1	USP28 inh 45.4, OTUD3 inh 57.2
COc1ccc(CCn2cnc3c([nH]c4ccccc43)c2=O)cc1	USP28 inh 35.1
CCc1cccc2c(C(=O)COc3ccc(C#N)cc3)c[nH]c12	USP28 inh 71, OTUD3 inh 32
CC(=O)Nc1nsc(N2CCC(C(=O)N3CCN(c4cccc(Cl)c4)CC3)CC2)n1	none
COc1ccc(NC(=O)CSc2n[nH]c(C(C)C)n2)c(OC)c1	none
CC1Cc2ccccc2N1C(=O)Cn1c(=O)cc(O)c2ccccc21 (configuration not stated)	USP28 inh 56.6
c1ccc(-c2noc(-c3ccc(N4CCC5(CC4)OCCO5)nn3)n2)cc1	none
COc1ccccc1CCNC(=O)c1cc(C2CC2)nc2c1cnn2C(C)C	none
COc1ccc(C(=O)Nc2ccc(N3CCCC3=O)c(C)c2)cc1OC	none
COc1ccc(COc2ncnc3cc(Cl)ccc23)cc1	USP28 inh 48
COc1cccc(Cc2nc(-c3cn(-c4ccccc4)nn3)no2)c1	none
Cc1ccc2[nH]c3c(=O)n(CCC4=CCCCC4)cnc3c2c1	none
COc1cccc(Nc2nc(NCCc3ccccc3)nc3c2cnn3C)c1	none
CCc1ccc(NC(=O)N2C[C@H]3CC[C@@]4(N=C(C)N(C)C4=O)[C@H]3C2)cc1	none
c1ccc(CNc2nn3c(-c4ccncc4)cnc3s2)cc1	none
CCOC(=O)c1cc(-c2ccccc2)sc1NC(=O)c1ccc(C(C)(C)C)cc1	none
Cc1cccc(C)c1NC(=O)Cn1c(=O)n(CCCCC(=O)NCc2ccc3c(c2)OCO3)c(=O)c2ccccc21	USP28 inh 32.1
O=C1c2[nH]nc(-c3ccccc3O)c2C(c2ccc(F)cc2)N1Cc1ccco1 (configuration not stated)	USP28 inh 51.7
Cc1nc(-c2cccc(NC(=O)c3ccccc3F)c2)no1	none
CCOC(=O)c1c(NC(=O)c2ccc(OC)c(OC)c2)sc(C)c1CC	none
COC(=O)c1ccc(NC(=O)/C=C/c2ccc(F)cc2)cc1	USP28 inh 95.6
COc1ccc(C2c3c(-c4ccccc4O)n[nH]c3C(=O)N2Cc2ccncc2)cc1OC (configuration not stated)	none
Cc1cccc(C(=O)Nc2ccc3c(c2)C(=O)N(C)c2ccccc2O3)c1	USP28 inh 46.8
O=[N+]([O-])c1ccc(NCc2ccc(-c3cccs3)s2)nc1	USP28 inh 65
COC(=O)c1ccccc1NC(=O)CSc1nnc(-c2ccc(C(C)(C)C)cc2)n1C1CCCC1	none
Fc1cccc(Cc2nc(-c3ccc4nncn4c3)no2)c1	none (no result: USP28 inh)
CC1=C(CO)C(=O)O[C@@H]([C@@H](C)[C@H]2CC[C@H]3[C@@H]4C[C@H]5O[C@]56[C@@H](O)C=CC(=O)[C@]6(C)[C@H]4CC[C@]23C)C1	USP28 inh 44.2
N=C1C(c2nc3ccccc3c(=O)[nH]2)=C(O)CN1c1ccc2c(c1)OCO2	none
O=C(Nc1ccc(-c2noc(CCc3ccccc3)n2)cc1)c1ccccc1F	none
NC(=O)c1ccccc1OCC(=O)N1CCc2ccccc21	USP28 inh 51
O=C(Nc1nc2c(ccc3ccccc32)s1)C1CCCC1	none
Cc1c(C2c3ccccc3C(=O)N2CC(=O)N2CCC(C(N)=O)CC2)c2ccccc2n1C (configuration not stated)	none
Cc1ccc(S(=O)(=O)N2CC=C(C(=O)Nc3ccc(Br)c(C)c3)CC2)cc1	none
O=C(COC(=O)c1ccc(CN2CCCC2=O)cc1)c1ccc2c(c1)OCCO2	USP28 inh 90
Cn1nc(C(=O)Nc2cccc(F)c2)c(=O)c2ccccc21	none
COc1ccc(CCNC(=O)c2cc(C3CC3)nc3c2cnn3C(C)C)cc1	USP28 inh 67.7
c1ccc(-c2onc3c2CCCC3)cc1	USP28 inh 35.3
CC(=O)Nc1ccc(Nc2cc(N3CCCCC3)nc(C)n2)cc1	none
O=C(C1CCN(c2cc(N3CCCCC3)ncn2)CC1)N1CCCCC1	none (no result: USP28 inh)
Cc1cc(=O)n(C)c2c(O)c3c(cc12)c(C)cc(=O)n3C	USP28 inh 69.5, OTUD3 inh 57.0
CC(=O)c1cccc(NC(=O)c2ccc(-c3noc(C)n3)cc2)c1	USP28 inh 30
COc1cc(C(Nc2ccc(S(=O)(=O)N3CCC(C)CC3)cc2)C(=O)Nc2c(C)cccc2C)cc(OC)c1OC (configuration not stated)	none
Nc1c(-c2nc3ccccc3[nH]2)c2nc3ccccc3nc2n1Cc1ccccc1	none
Cc1ccc2c(Nc3ccccc3)c(-c3nc(C)no3)cnc2n1	none
COc1cccc(Cc2nc(-c3cn(-c4cccc(F)c4)nn3)no2)c1	USP28 inh 31.9
CN(C)CCCN(C(=O)c1cc2ccccc2oc1=O)c1nc2ccc(F)cc2s1	USP28 inh 44
Cc1cccc(CNc2cc(-n3ccnc3)ncn2)c1	none
O=c1c2[nH]c3ccccc3c2ncn1CCC1=CCCCC1	none
COc1cc(O)c2c(c1)COC(=O)c1c(O)cc(C)cc1O2	none
Cc1cc(=O)n2c3c(c4c(cc13)c(CO)cc(=O)n4C)OC2	none
O=C(COc1ccccc1)N1CC[C@@H]2CN(Cc3ccccc3)S(=O)(=O)[C@@H]2CC1	none
O=C(COC(=O)c1ccc2c(=O)n3c(nc2c1)CCCCC3)c1ccc2c(c1)OCCO2	none
COc1ccc(-c2noc(N3CCC(C(=O)Nc4cc([N+](=O)[O-])ccc4OC)CC3)n2)cc1	none
CCc1cnc(N2CCC3(CC2)OC(C(=O)N2CCCCC2)Cn2ccnc23)nc1 (configuration not stated)	none
O=C1C(Nc2ccccc2)=CC(c2ccc(F)cc2)N1c1ccccc1 (configuration not stated)	none
CC1=CC(=O)C(C2=C(O)C(=O)C(C)=CC2=O)=C(O)C1=O	USP28 inh 46, OTUD3 inh 36
COc1ccccc1CNc1c(-c2ccc(F)cc2)nc2ncccn12	none
Cc1ccc(NC(=O)c2nnn(-c3ccccc3)n2)cc1F	USP28 inh 55.7
CC1=C(Cn2c3cccc(=O)c-3nc3ccccc32)CCC(C)(C)C1	USP28 inh 74, OTUD3 inh 74
O=C(CNc1nc(Nc2ccccc2)nc(Nc2ccccc2)n1)Nc1ccccc1F	none
Cc1cccc2nc(-c3cccnc3)c(NC3CCCC3)n12	USP28 inh 43
O=C(c1ccco1)N1CCC2(CC1)CC1(CO2)Nc2ccccc2-n2cccc21 (configuration not stated)	none
CSc1ncccc1C(=O)Nc1ccnn1Cc1ccccn1	none
O=C1CN(C(=O)COC(=O)C(c2ccccc2)c2ccccc2)c2ccccc2N1	USP28 inh 32
Cc1c(C(=O)NCC2(N3CCCCC3)CCCCC2)oc2c1ccc1ccccc12	none
O=C(CSc1ncn[nH]1)Nc1ccc2c(c1)OCO2	none
